Eya2 inh = inhibitors of human Eya2 phosphatase activity | 330,000 tested, 0.006% active | recombinant Eya2, OMFP fluorescence dephosphorylation (OMFP is methylfluorescein phosphate) | Potency, µM (top dose mostly 76.9 µM), most hits filed as inhibitors | O00167 | AID 488837
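Eya2 (0.2 uM) preincubated 10 min at ambient with compound, then OMFP substrate added at 50 uM; 10 min reaction in 50 mM HEPES pH 7.5, 50 mM NaCl, 5 uM MgCl2, 0.05% BSA, 1 mM DTT. Fluorescence read at Ex 485/Em 525 nm.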
B2AR arrestin = agonists driving beta-arrestin recruitment to human beta2-adrenergic receptor. 330,000 tested, 0.02% active. P07550. Potency, µM (top dose mostly 46.1 µM), actives largely listed as activators. beta-arrestin recruitment to beta2AR, cell-based reporter. AID 492947; also: nearly all actives have a fitted effect of over 65% in size
Target sequence (P07550 whole entry, looked up): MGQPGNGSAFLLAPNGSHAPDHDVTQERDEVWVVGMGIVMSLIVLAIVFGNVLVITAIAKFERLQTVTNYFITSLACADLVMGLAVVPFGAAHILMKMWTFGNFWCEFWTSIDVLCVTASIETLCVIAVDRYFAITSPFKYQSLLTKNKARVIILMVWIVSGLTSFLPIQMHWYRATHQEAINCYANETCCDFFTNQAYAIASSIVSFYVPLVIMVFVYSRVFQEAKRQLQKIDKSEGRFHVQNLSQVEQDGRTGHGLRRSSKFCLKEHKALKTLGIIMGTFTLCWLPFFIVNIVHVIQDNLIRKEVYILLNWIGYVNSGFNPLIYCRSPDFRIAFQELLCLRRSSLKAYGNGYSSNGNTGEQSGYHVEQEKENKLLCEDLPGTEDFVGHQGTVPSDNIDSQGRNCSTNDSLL
CtBP-E1A inh = blocks the CtBP interaction with E1A. activity change, % (no concentration beside the values). AlphaScreen GST-E1A/His-CtBP binding, 1536-well; stronger effect = lower value. 340,000 tested, 0.49% active; in the data active = activity change below about -65%; inconclusive = mostly about -30% to -63%
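GST-E1A and His-tagged CtBP (125 nM each as 5X stock) were preincubated with pin-transferred compound for 2 h at 37 °C in the dark, then glutathione donor and nickel acceptor beads were added for 1 h before AlphaScreen reading.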
L3MBTL1 block = inhibitors of human L3MBTL1 | 230,000 tested, 0.66% active | AlphaScreen L3MBTL1–H3K9me1 peptide binding | Q9Y468 | Potency, µM (highest dose often 57.1 µM), hits mostly inhibitors; also: nearly all actives have a fitted effect of over 60% in size
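AlphaScreen proximity signal between nickel-chelate acceptor and streptavidin donor beads (final 10 ug/mL) reports binding of 50 nM L3MBTL1 to 75 nM biotin-H3 K9me1 peptide; complex incubated with compounds 30 min at room temperature; cefsulodin titration as control.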
Six1-Eya2 inh = Six1/Eya2 interaction inhibition | Q15475+O00167 | AlphaScreen GST-Six1/His-Eya2 binding, biochemical; stronger effect = lower value | activity change, % (no concentration beside the values) | 360,000 tested, 0.56% active | AID 651725; in the data active = activity change below about -65%; inconclusive = mostly about -30% to -63%
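Compounds are tested against tagged Six1 and Eya2 proteins bridged by glutathione donor and nickel acceptor beads; after a one-hour incubation at 37 °C without light, AlphaScreen emission is recorded.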
Of the large screens only hits and unclear results are named; the others gave an inactive call; ! = a repeat was not active. Hits are enriched below; roughly 0.9% of the tested compounds scored in any of these assays. Unless noted, calls follow the shape of the dose curve; as a rule, active = well fitted curve in the direction sought with a large enough effect; inconclusive = small, poorly fitted or top-dose-only effect, or another doubt; inactive = no such curve, though single readings can be large; an effect the other way counts as inactive or inconclusive.

Cc1cccc(NS(=O)(=O)c2ccc3[nH]c(=O)oc3c2)c1C	none
C=CCn1c(SCC(=O)Nc2ccc3c(c2)OCO3)nnc1-c1cc(Br)ccc1O	CtBP-E1A inh -92.2, Six1-Eya2 inh -84.6 (no result: Eya2 inh, B2AR arrestin, L3MBTL1 block)
O=C(Cc1cccc2ccccc12)N/N=C/c1ccc(OC(=O)/C=C/c2ccco2)cc1	CtBP-E1A inh inconclusive, L3MBTL1 block 25.1µM, Six1-Eya2 inh inconclusive
Cc1cc(C)cc(N=Cc2ccc([N+](=O)[O-])s2)c1	CtBP-E1A inh inconclusive, L3MBTL1 block 8.9µM, Six1-Eya2 inh inconclusive
O=C1C(Nc2ccccc2)=C/C(=N/S(=O)(=O)c2cccs2)c2ccccc21	CtBP-E1A inh inconclusive, L3MBTL1 block 6.31µM, Six1-Eya2 inh -85.6
O=C(CNCc1ccccn1)Nc1ccc([N+](=O)[O-])cc1C(=O)Nc1ccccc1F	CtBP-E1A inh -88.6, Six1-Eya2 inh -93.3 (no result: L3MBTL1 block)
C[C@H]1CN([C@@H](C)CO)C(=O)CCCn2cc(nn2)CO[C@@H]1CN(C)C(=O)Nc1ccc(F)cc1	none (no result: Eya2 inh, B2AR arrestin, L3MBTL1 block)
O=C1CCCC(O)=C1N=Nc1ccc2c(c1)OCO2	none
CC1=C/C(=C\c2ccc(Br)o2)C(=O)O1	L3MBTL1 block 8.9µM
NC(=O)c1ccc(N=Cc2ccc([N+](=O)[O-])s2)cc1	B2AR arrestin inconclusive, CtBP-E1A inh inconclusive, L3MBTL1 block 13µM, Six1-Eya2 inh inconclusive
COc1ccc(OCCCC(=O)Nc2nc(-c3ccccn3)cs2)cc1	B2AR arrestin inconclusive, L3MBTL1 block inconclusive
CN1CCCN(C(=O)CNC(=O)c2ccc(Cl)cc2Cl)CC1	none
CCNS(=O)(=O)c1ccc(Br)c(C(=O)OC(C)C(=O)NCC2CCCCC2)c1 (stereo unspecified)	none (no result: CtBP-E1A inh)
CC(C)Cn1nc(C(=O)Nc2cccc(C(=O)NC3CC3)c2)c2ccccc2c1=O	none
Cc1ccc(-c2n[nH]c(=S)nc2-c2ccc(C)cc2)cc1	none (no result: CtBP-E1A inh, L3MBTL1 block)
Cc1ncc(CO)c(/C=N/NC(=O)c2cc(O)c(O)c(O)c2)c1O	L3MBTL1 block 1.58µM (no result: CtBP-E1A inh, Six1-Eya2 inh)
Cc1cc2c(c(=O)n1-c1ccccc1)C1O[C@](c3ccsc3)(Cc3ccccc31)O2	none (no result: CtBP-E1A inh, L3MBTL1 block, Six1-Eya2 inh)
COc1cc2ccnc(C=O)c2cc1OC	Six1-Eya2 inh inconclusive (no result: Eya2 inh, B2AR arrestin, L3MBTL1 block)
CCOc1ccc(CCNc2nc3ccccc3n3cnnc23)cc1OCC	none
O=C(C(=O)N1CCCC1)c1c(-c2ccccc2)[nH]c2ccccc12	Eya2 inh inconclusive (no result: CtBP-E1A inh, L3MBTL1 block)
O=C(O)c1ccc2c(c1)C(=O)N([C@H](Cc1c[nH]c3ccccc13)C(=O)O)C2=O	none (no result: CtBP-E1A inh, Six1-Eya2 inh)
NC(=O)N/N=C/c1ccccc1OC(=O)c1cc2ccccc2oc1=O	none (no result: CtBP-E1A inh, L3MBTL1 block)
COc1ccc(-c2csc(C3=C(O)CN(C(C)C)C3=N)n2)cc1OC	CtBP-E1A inh -77.4, Six1-Eya2 inh inconclusive
Oc1c(CN2CCN(c3ccccc3)CC2)cc(Br)c2cccnc12	B2AR arrestin inconclusive (no result: L3MBTL1 block)
CCCCCc1cc(=O)oc2c(C(CCN3CCN(c4ccccc4)CC3)c3ccc(N(C)C)cc3)c(OC)cc(OC)c12 (stereo unspecified)	Six1-Eya2 inh -66.2 (no result: L3MBTL1 block)
COc1ccc(OC)c(/C=C/C(=O)Oc2ccc(C(C)=O)cc2)c1	CtBP-E1A inh -88 (no result: L3MBTL1 block)
Cc1ccc(C(=O)O)cc1-c1ccc(C=C2C(=O)c3ccccc3C2=O)o1	L3MBTL1 block 25µM (no result: CtBP-E1A inh)
C[C@H](CO)N1C[C@H](C)[C@H](CN(C)S(C)(=O)=O)Oc2c(cccc2N(C)C)C1=O	none
NC(=O)c1sc2nc3c(c(-c4ccco4)c2c1N)CCC3	L3MBTL1 block inconclusive, Six1-Eya2 inh -71
NC(Cc1ccc(Cl)cc1)c1csc(Nc2cc(NCCCO)ncn2)n1 (stereo unspecified)	CtBP-E1A inh -78.3, Six1-Eya2 inh -69.6 (no result: Eya2 inh, B2AR arrestin, L3MBTL1 block)
COc1cc(NC(=O)CN2C(=O)COc3ccc(S(=O)(=O)N4CCCCC4)cc32)cc(OC)c1	CtBP-E1A inh -73, Six1-Eya2 inh inconclusive (no result: L3MBTL1 block)
COC(=O)c1ccccc1NC1=C/C(=N\S(=O)(=O)c2cccs2)c2ccccc2C1=O	CtBP-E1A inh inconclusive, Six1-Eya2 inh -84.0! (no result: L3MBTL1 block)
Oc1c(Cl)cc(Cl)cc1Sc1cc(Cl)cc(Cl)c1O	none (no result: CtBP-E1A inh, Six1-Eya2 inh)
c1ccc(-c2cn(C[C@H]3CC[C@@H]([C@@H]4CC[C@H](Cn5cc(-c6ccccn6)nn5)O4)O3)nn2)nc1	CtBP-E1A inh -81, L3MBTL1 block 2.5µM, Six1-Eya2 inh -87
COc1ccccc1-c1ccc(/C=C2/C=C(C)OC2=O)o1	none
CCOc1ccc2c(ccc(/C=C/c3cc(C)c4cccnc4c3O)[n+]2C)c1	CtBP-E1A inh -93.7, Six1-Eya2 inh -90.1 (no result: Eya2 inh, B2AR arrestin, L3MBTL1 block)
O=C(CCS(=O)(=O)c1ccccc1)Nc1nc(-c2ccccn2)cs1	CtBP-E1A inh -79.8 (no result: Eya2 inh, B2AR arrestin, L3MBTL1 block)
OCC1O[C@H]([S-])[C@H](O)[C@@H](O)[C@@H]1O.[Au+] (stereo partly specified)	none (no result: B2AR arrestin, CtBP-E1A inh, L3MBTL1 block, Six1-Eya2 inh)
Cc1nc(N)sc1-c1csc(Nc2ncccn2)n1	Six1-Eya2 inh inconclusive
CC1(Cc2ccc3c(c2)OCO3)C(=O)Nc2c(Cl)ccc(Cl)c21 (stereo unspecified)	none (no result: Eya2 inh, B2AR arrestin, L3MBTL1 block)
CC(C)CC(N)c1csc(Nc2ncccn2)n1 (stereo unspecified)	CtBP-E1A inh -70.9, Six1-Eya2 inh inconclusive (no result: Eya2 inh, B2AR arrestin, L3MBTL1 block)
Cc1csc(N=Nc2ccc(N(C)C)cc2)[n+]1[O-]	CtBP-E1A inh inconclusive, Six1-Eya2 inh -77.4 (no result: Eya2 inh, B2AR arrestin, L3MBTL1 block)
Oc1ccc(/C=N/NC(=S)N/N=C/c2ccc(O)cc2)cc1	CtBP-E1A inh -66.7, L3MBTL1 block inconclusive, Six1-Eya2 inh inconclusive
CCN1/C(=C/C(C)=C/c2sc3ccccc3[n+]2CC)Sc2ccccc21	Eya2 inh inconclusive, CtBP-E1A inh inconclusive, Six1-Eya2 inh -80! (no result: L3MBTL1 block)
Cc1ccc(S(=O)(=O)/N=C2\C=C(Nc3cccc(C(=O)O)c3)C(=O)c3ccccc32)cc1	CtBP-E1A inh inconclusive, Six1-Eya2 inh inconclusive (no result: L3MBTL1 block)

From PubChem BioAssay
